Inconclusive results are not listed. The source made the active and inactive calls. The calls were made as follows, unless noted: active = hit-call score of the fitted dose curve at least 0.9, where 1 is the maximum; inactive = score below 0.9.

Test [1] in a line: ACEA_ER_80hr: ACEA Biosciences xCELLigence Real-Time Cell Analysis on Estrogen Receptor Agonism for Proliferation (AID 2282667; active = hit-call score of the fitted dose curve at least 0.9, where 1 is the maximum). To be noted: T47D proliferation, impedance (xCELLigence), 80 h. The procedure, abridged: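 Real-time impedance growth kinetics of human T-47D breast cells read 80 h after dosing, gain-of-signal fitted relative to DMSO. Compounds: 1:4 serial series, top final concentration 100 uM, n = 2.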

A short description of test [2]: ATG_CRE_CIS: Attagene CIS-FACTORIAL HepG2 Assay for human cAMP Responsive Element (CRE) binding protein 3 (AID 2282926). The note with it: HepG2 CRE cis-reporter, Attagene multiplexed mRNA; actives raise or lower the signal. The procedure, abridged: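 Multiplexed transcription-unit reporters transfected into HepG2; 24 h dosing; RT-PCR/capillary electrophoresis fluorescence read-out; bidirectional fit vs DMSO.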

The target of test [3] is CCAAT/enhancer-binding protein beta (Homo sapiens) (UniProt P17676). Briefly: ATG_C_EBP_CIS: Attagene CIS-FACTORIAL HepG2 Assay for human CCAAT/Enhancer Binding Protein (C/EBP) beta (AID 2282927). The note with it: HepG2 Attagene cis-factorial transcription factor reporter; actives raise or lower the signal. The procedure, abridged:
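HepG2, transient MRTU transfection, 24 h treatment. RT-PCR plus CE fluorescence; DMSO negative control, bidirectional fit.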

Test [4] is described as follows: ATG_CMV_CIS: Attagene CIS-FACTORIAL HepG2 Assay for human CMV (Internal Marker) (AID 2282928).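 Also: endpoint acts as a background internal control marker rather than a target.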 The note with it: HepG2 CMV promoter reporter, transcription factor profiling; actives raise or lower the signal. The procedure, abridged: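 Endogenous transcription factor activity read in HepG2 via transfected cis-promoter reporter units. After 24 h dosing, reporter mRNA measured by RT-PCR/capillary electrophoresis; gain or loss of signal fit relative to DMSO.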

Test [5] can be described thus: ATG_DR4_LXR_CIS: Attagene CIS-FACTORIAL HepG2 Assay for human Liver X Receptor (LXR), DR4 submotif (AID 2282929). The note with it: HepG2 Attagene DR4 cis-reporter, mRNA transcription; actives raise or lower the signal. The procedure, abridged:
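Readout: reporter transcript fluorescence after RT-PCR and capillary electrophoresis, fitted bidirectionally against DMSO controls. Human HepG2 liver cells carried transiently transfected multiplexed reporter constructs; endogenous transcription factor activity measured 24 h post-dosing.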

The target of test [6] is Aryl hydrocarbon receptor (Homo sapiens) (UniProt P35869). Briefly: ATG_Ahr_CIS: Attagene CIS-FACTORIAL HepG2 Assay for human Aryl Hydrocarbon Receptor (Ahr) (AID 2282930). The note with it: HepG2 AhR cis-factorial reporter transcription; actives raise or lower the signal. The procedure, abridged: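 Endogenous factor activity is tracked through cis-promoter reporter units transfected into HepG2 cells. Transcript levels at 24 h are read by fluorescent RT-PCR and capillary electrophoresis, with activity in either direction scored relative to DMSO.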
Aryl hydrocarbon receptor (Homo sapiens), sequence (P35869 whole entry, looked up): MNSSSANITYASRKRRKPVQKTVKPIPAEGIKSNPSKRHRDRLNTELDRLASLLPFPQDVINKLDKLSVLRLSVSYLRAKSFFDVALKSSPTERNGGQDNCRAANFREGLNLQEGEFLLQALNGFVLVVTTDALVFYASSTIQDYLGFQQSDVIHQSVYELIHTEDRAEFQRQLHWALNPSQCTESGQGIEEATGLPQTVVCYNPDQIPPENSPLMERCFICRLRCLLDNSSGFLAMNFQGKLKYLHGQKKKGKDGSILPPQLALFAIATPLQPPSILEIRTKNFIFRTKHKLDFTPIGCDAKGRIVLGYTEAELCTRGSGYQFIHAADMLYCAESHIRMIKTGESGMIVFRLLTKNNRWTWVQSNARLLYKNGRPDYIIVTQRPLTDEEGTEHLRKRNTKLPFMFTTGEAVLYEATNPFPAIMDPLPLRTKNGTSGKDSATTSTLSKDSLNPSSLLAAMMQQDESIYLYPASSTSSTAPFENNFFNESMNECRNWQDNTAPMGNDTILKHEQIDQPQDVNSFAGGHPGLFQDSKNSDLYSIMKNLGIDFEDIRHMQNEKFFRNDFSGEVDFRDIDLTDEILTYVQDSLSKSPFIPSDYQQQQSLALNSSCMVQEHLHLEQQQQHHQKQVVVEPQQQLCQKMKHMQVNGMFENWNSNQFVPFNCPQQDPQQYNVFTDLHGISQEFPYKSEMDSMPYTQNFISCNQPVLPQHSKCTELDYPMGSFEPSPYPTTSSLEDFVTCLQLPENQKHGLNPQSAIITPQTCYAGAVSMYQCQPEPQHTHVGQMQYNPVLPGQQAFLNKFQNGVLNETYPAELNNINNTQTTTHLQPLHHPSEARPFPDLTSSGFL

Test [7] in a line: ATG_AP_1_CIS: Attagene CIS-FACTORIAL HepG2 Assay for human Activator Protein 1 (AP-1) (AID 2282931). To be noted: HepG2 Attagene cis-factorial AP-1 reporter mRNA; actives raise or lower the signal. The procedure, abridged:
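Reporter transcripts were measured 24 h after dosing by RT-PCR and capillary electrophoresis of fluorescent fragments. Cells: HepG2 carrying transfected cis-regulated reporter constructs reading endogenous factor activity. Gain or loss fitted against DMSO.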

Test [8] can be described thus: ATG_AP_2_CIS: Attagene CIS-FACTORIAL HepG2 Assay for human Activator Protein 2 (AP-2) (AID 2282932). To be noted: HepG2 AP-2 cis-reporter, Attagene transcription factor profiling; actives raise or lower the signal. The procedure, abridged:
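HepG2 cells transiently transfected with cis-element reporter units and exposed for 24 h. Reporter mRNA measured by RT-PCR, FAM labelling, HpaI digestion and capillary electrophoresis. Changes in either direction fitted relative to DMSO.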

The nature of test [9]: ATG_BRE_CIS: Attagene CIS-FACTORIAL HepG2 Assay for human Bone Morphogenetic Protein (BMP) Response Element (BRE) (AID 2282933). To be noted: HepG2 BMP response element reporter, Attagene transcription factor profiling; actives raise or lower the signal. The procedure, abridged: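 Multiplexed cis-reporter assay, HepG2, 24 h exposure. mRNA from reporter units quantified via RT-PCR/CE; DMSO baseline; bidirectional curve fit.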

In test [10] the target is Retinoic acid receptor alpha (Homo sapiens) (UniProt P10276). Briefly: ATG_DR5_RAR_CIS: Attagene CIS-FACTORIAL HepG2 Assay for human Retinoic Acid Receptor Alpha (RARE), DR5 submotif (AID 2282934).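 As to AC50: reporter responds to endogenous RAR alpha beta and gamma in HepG2 not RARA alone.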 The note with it: HepG2 Attagene cis-factorial RARE DR5 reporter, mRNA; actives raise or lower the signal. The procedure, abridged: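 After 24 h of chemical exposure, transiently transfected HepG2 cells were lysed for total RNA; the DR5-regulated reporter transcript was quantified via RT-PCR and capillary electrophoresis, with activity fitted bidirectionally against DMSO.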
Retinoic acid receptor alpha (Homo sapiens), sequence (P10276 whole entry, looked up): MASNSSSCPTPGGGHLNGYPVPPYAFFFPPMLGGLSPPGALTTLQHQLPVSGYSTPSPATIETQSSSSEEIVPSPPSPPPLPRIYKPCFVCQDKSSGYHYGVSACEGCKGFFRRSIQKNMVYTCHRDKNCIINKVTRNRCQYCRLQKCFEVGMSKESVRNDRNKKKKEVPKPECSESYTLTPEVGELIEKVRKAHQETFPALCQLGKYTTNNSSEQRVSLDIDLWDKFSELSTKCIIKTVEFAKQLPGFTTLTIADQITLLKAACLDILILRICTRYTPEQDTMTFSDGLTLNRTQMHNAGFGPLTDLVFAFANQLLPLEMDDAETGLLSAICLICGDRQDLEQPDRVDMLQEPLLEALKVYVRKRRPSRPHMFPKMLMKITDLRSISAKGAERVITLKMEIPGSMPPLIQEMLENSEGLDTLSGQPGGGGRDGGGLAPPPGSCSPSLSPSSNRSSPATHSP

The target of test [11] is Transcription factor E2F1 (Homo sapiens) (UniProt Q01094). Briefly: ATG_E2F_CIS: Attagene CIS-FACTORIAL HepG2 Assay for human E2F Transcription Factor 1 (AID 2282935). The note with it: HepG2 Attagene cis-reporter, E2F reporter RNA transcripts; actives raise or lower the signal. The procedure, abridged:
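Endogenous E2F1 activity read through cis-promoter reporter units transfected into HepG2. After 24 h compound treatment, reporter mRNA measured by RT-PCR, HpaI digestion and capillary electrophoresis. Bidirectional fit versus DMSO.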

Test [12] is described as follows: ATG_E_Box_CIS: Attagene CIS-FACTORIAL HepG2 Assay for human Enhancer Box (E-box) (AID 2282936). The note with it: HepG2 E-box cis-reporter transcription, actives raise or lower the signal. The procedure, abridged: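 HepG2 cells transiently transfected with multiplexed cis-element reporter units, dosed 24 h; reporter mRNA quantified by RT-PCR, 6-FAM labelling, HpaI digestion and capillary electrophoresis. E-box (USF1) signal fitted bidirectionally vs DMSO.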

Test [13] is described as follows: ATG_M_61_CIS: Attagene CIS-FACTORIAL HepG2 Assay for M61 Transcription Factor (Internal Marker) (AID 2282937). The note with it: HepG2 Attagene CIS-FACTORIAL M61 internal marker reporter; actives raise or lower the signal. The procedure, abridged: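 Readout: fluorescent reporter mRNA fragments resolved by capillary electrophoresis after RT-PCR. Transiently transfected human HepG2 cells carried MRTU constructs reporting endogenous TF activity; 24 h chemical exposure; gain or loss of signal fitted relative to DMSO.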

The nature of test [14]: ATG_EGR_CIS: Attagene CIS-FACTORIAL HepG2 Assay for human Early Growth Response 1 (EGR1) (AID 2282938). The note with it: HepG2 Attagene CIS-FACTORIAL EGR reporter mRNA; actives raise or lower the signal. The procedure, abridged:
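Read-out: fluorescent reporter-mRNA fragments resolved by capillary electrophoresis after RT-PCR, 24 h post-dose in transiently transfected HepG2. Endogenous transcription-factor activity reported via cis-element-regulated reporter units; gain or loss fitted relative to DMSO.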

The nature of test [15]: ATG_M_19_CIS: Attagene CIS-FACTORIAL HepG2 Assay for M19 Transcription Factor (Internal Marker) (AID 2282939). The note with it: HepG2 Attagene CIS-FACTORIAL M19 internal marker reporter; actives raise or lower the signal. The procedure, abridged: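 Signals come from fluorescence of labelled reporter-specific PCR fragments resolved by capillary electrophoresis, following 24 h treatment of HepG2 cells transfected with cis-promoter reporter units; activity was fitted in both directions relative to DMSO.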

Test [16] can be described thus: ATG_ERE_CIS: Attagene CIS-FACTORIAL HepG2 Assay for Estrogen Response Element (ERE) (AID 2282940). To be noted: HepG2 ERE cis-reporter, Attagene RNA transcript; actives raise or lower the signal. The procedure, abridged: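 Fluorescence of capillary-separated, FAM-labelled reporter cDNA fragments indicates reporter mRNA levels in HepG2 cells exposed to chemicals for 24 h. Transient transfection with cis-regulated units; data fitted in both directions against DMSO.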

Test [17] is described as follows: ATG_Ets_CIS: Attagene CIS-FACTORIAL HepG2 Assay for human Erythroblast Transformation Specific (ETS) (AID 2282941). To be noted: HepG2 ETS cis-reporter transcription, actives raise or lower the signal. The procedure, abridged:
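Steps: transfect HepG2 with multiple reporter units; treat compound 24 h; isolate RNA, DNase-treat, reverse-transcribe; PCR-amplify, label with 6-FAM, digest with HpaI; separate by capillary electrophoresis. Activity fitted both directions versus DMSO.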

The target in test [18] is Hepatocyte nuclear factor 3-beta (Homo sapiens) (UniProt Q9Y261). Nature of the test: ATG_FoxA2_CIS: Attagene CIS-FACTORIAL HepG2 Assay for human Forkhead box A2 (FOXA2) (AID 2282942). To be noted: HepG2 cis-reporter transcription factor activity, 24 h; actives raise or lower the signal. The procedure, abridged: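 Readout: fluorescent reporter transcripts resolved by capillary electrophoresis after RT-PCR. Transiently transfected HepG2, 24 h compound exposure, endogenous TF activity at cis promoter elements. Gain or loss of signal fitted relative to DMSO.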
Hepatocyte nuclear factor 3-beta (Homo sapiens), sequence (Q9Y261 whole entry, looked up): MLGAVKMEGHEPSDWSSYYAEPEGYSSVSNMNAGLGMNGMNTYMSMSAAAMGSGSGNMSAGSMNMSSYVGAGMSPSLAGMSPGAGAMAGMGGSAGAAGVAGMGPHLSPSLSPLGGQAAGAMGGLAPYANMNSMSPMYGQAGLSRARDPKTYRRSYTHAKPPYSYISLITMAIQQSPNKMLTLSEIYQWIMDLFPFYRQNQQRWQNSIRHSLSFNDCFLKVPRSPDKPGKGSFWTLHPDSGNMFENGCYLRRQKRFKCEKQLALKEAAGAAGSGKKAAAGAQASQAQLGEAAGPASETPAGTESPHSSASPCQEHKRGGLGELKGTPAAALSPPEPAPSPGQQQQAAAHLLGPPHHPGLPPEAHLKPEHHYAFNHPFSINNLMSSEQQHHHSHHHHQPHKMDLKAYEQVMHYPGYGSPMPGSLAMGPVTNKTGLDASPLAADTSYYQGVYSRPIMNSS

A short description of test [19]: ATG_FoxO_CIS: Attagene CIS-FACTORIAL HepG2 Assay for human Forkhead box O (FoxO) (AID 2282943). To be noted: HepG2 Attagene cis-reporter, FoxO element, mRNA; actives raise or lower the signal. The procedure, abridged: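 Transfected HepG2 reporter cells exposed to test chemical for 24 h; reporter RNA measured by reverse transcription, PCR and fluorescent capillary electrophoresis; curves fitted for increases and decreases against DMSO.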

Test [20] is described as follows: ATG_GATA_CIS: Attagene CIS-FACTORIAL HepG2 Assay for human GATA Binding Protein (AID 2282944). To be noted: HepG2 GATA cis-element reporter, Attagene multiplex mRNA; actives raise or lower the signal. The procedure, abridged:
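After transfecting HepG2 cells with multiple cis-regulated reporter units, chemicals are dosed for 24 h; isolated RNA undergoes RT-PCR and fluorescent labeling before capillary electrophoresis, with activity expressed against DMSO.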

CCAAT/enhancer-binding protein beta (Homo sapiens), sequence (P17676 whole entry, looked up): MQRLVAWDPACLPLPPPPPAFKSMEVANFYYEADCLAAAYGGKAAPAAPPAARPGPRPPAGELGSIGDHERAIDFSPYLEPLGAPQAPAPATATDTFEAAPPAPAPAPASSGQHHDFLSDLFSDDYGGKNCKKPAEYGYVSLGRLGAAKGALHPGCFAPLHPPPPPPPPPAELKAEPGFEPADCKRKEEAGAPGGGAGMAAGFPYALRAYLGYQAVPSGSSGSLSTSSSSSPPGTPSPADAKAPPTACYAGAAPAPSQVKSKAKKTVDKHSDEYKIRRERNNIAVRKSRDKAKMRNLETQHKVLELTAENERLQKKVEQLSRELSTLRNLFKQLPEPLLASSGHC
Transcription factor E2F1 (Homo sapiens), sequence (Q01094 whole entry, looked up): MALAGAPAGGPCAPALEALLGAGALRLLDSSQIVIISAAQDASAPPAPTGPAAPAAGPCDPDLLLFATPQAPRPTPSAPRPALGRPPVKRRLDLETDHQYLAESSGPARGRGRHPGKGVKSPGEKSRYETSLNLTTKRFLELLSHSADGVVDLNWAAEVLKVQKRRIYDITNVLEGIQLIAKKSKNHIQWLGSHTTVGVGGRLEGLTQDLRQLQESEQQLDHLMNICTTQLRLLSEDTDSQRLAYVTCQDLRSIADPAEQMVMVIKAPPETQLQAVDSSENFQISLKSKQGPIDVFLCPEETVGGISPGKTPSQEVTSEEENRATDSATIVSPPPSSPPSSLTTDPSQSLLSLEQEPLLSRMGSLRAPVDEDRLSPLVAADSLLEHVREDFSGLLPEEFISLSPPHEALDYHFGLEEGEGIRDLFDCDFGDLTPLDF

Turning to `Nc1cccnc1N`, the result in test [1], in test [2], in test [3], in [4], in [8] and in test [9] was inactive. In addition, the compound was classed as inactive in test [11], in [12], in test [13], in [14], in test [15] and in test [16]. In addition, the compound was classed as inactive in [17], in [18], in test [19] and in test [20]. The AC50 in test [5] is 53.5 µM (active); in test [6], 27.4 µM (active); in test [7], 16.7 µM (active); in test [10], 65.8 µM (active).

Consider `CCCCCCCCn1sc(Cl)c(Cl)c1=O`, for which the AC50 in test [1] was 0.023 µM (active); in [6] it was 6.89 µM (active); in test [7], 13.8 µM (active); in [8] it was 11.1 µM (active); in test [10], 5.39 µM (active); in test [16], 11.1 µM (active). For the same compound, the half-maximal activity concentration (AC50) in test [17] is 6.69 µM (active); in test [18], 8.19 µM (active); in test [20], 20.5 µM (active). For the same compound, the outcome in [2], in test [3], in [4], in test [5], in test [9] and in test [11] was inactive. The outcome in [12], in test [13], in test [14] and in test [19] was inactive.

Turning to `O=C(F)C1(F)C(F)(F)C(F)(F)C(F)(F)C(F)(F)C1(F)F`, the call in test [1], in [2], in test [3], in test [4], in test [5] and in [6] was inactive. Also, the compound was classed as inactive in test [7], in test [8], in [9], in test [10], in [11] and in [12]. Further, the outcome in test [13], in test [14], in [16], in [17], in test [18] and in test [19] was inactive. Further, in test [20], the compound was called inactive.

As for `O=S(=O)(O)CCC(F)(F)C(F)(F)C(F)(F)C(F)(F)F`, the compound was called inactive in test [1], in test [2], in [3], in test [4], in test [5] and in [6]. The call in test [7], in test [8], in test [9], in test [10], in test [11] and in [12] was inactive. In addition, the compound was called inactive in test [13], in test [14], in test [16], in test [17], in test [18] and in test [19]. Besides, in [20], the outcome was inactive.

In the case of `CC(=O)C=O`, the call in test [1], in [2], in test [3], in [4], in test [5] and in [6] was inactive. For the same compound, the compound was called inactive in test [7], in [8], in [9], in [10], in [11] and in [12]. For the same compound, the call in [13], in test [14], in [16], in [17], in test [18] and in test [19] was inactive. In addition, in [20], the compound was called inactive.

As for `CCCC(=O)OCC(COC(=O)CCC)OC(=O)CCC`, the compound was called inactive in [1], in [2], in test [3], in test [5], in test [6] and in [7]. Further, the result in [8], in test [11], in test [12], in test [13], in test [14] and in test [16] was inactive. In addition, the result in test [17], in test [18], in [19] and in [20] was inactive. For the same compound, the AC50 was 69.3 µM (active) in [4], 57.5 µM (active) in test [9] and 37.5 µM (active) in [10].

For the compound `CCc1cccc(C)c1N(C(=O)C(=O)O)C(C)COC` (centres undefined), the compound was called inactive in [1], in test [2], in test [3], in [4], in test [5] and in test [6]. Further, the call in test [7], in test [8], in test [9], in test [11], in [12] and in [13] was inactive. Also, the compound was classed as inactive in test [14], in test [15], in test [16], in [17], in test [18] and in [19]. For the same compound, the compound was classed as inactive in [20].

A word on the AC50: it is the concentration giving half of the maximal activity seen.
